For experiment [1], the target named is Oxysterols receptor LXR-alpha (Homo sapiens) (UniProt Q13133). Nature of the experiment: ATG_LXRa_TRANS: Attagene TRANS-FACTORIAL HepG2 Assay for human Liver X Receptor alpha (LXRa) (AID 2282980; active = hit-call score of the fitted dose curve at least 0.9, where 1 is the maximum). The conditions noted are these: HepG2 Attagene TRANS reporter, LXRa transactivation. In outline: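 Chemical-induced reporter mRNA measured by RT-PCR with fluorescent labelling and capillary electrophoresis after 24 h dosing of transiently transfected HepG2 cells expressing exogenous NR-Gal4 chimeras; increases scored against DMSO baseline.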
Sequence of Oxysterols receptor LXR-alpha (Homo sapiens) (Q13133 whole entry, looked up, the tested form may be a part): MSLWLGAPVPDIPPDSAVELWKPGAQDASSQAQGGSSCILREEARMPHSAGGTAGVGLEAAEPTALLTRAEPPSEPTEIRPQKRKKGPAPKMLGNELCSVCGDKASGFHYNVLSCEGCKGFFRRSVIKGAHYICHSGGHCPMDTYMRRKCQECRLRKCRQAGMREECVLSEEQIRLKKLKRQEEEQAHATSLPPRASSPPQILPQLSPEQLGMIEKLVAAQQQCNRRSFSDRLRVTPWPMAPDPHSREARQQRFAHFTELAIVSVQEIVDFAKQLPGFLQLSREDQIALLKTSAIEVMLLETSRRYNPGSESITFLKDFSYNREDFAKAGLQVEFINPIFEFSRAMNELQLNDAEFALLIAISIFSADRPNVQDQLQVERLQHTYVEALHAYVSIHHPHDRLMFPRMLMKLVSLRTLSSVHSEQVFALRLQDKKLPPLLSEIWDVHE

Experiment [2] in a line: ATG_M_32_TRANS: Attagene TRANS-FACTORIAL HepG2 Assay for M32 Transcription Factor (Internal Marker) (AID 2282984; active = hit-call score of the fitted dose curve at least 0.9, where 1 is the maximum;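 note: transcript level of a background control reporter unit measured by RT-PCR and capillary electrophoresis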). The conditions noted are these: HepG2 Attagene TRANS M32 internal marker reporter. In outline: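 Capillary electrophoresis of 6-FAM-labelled reporter fragments gives the signal; data fitted for gain over DMSO negative control. Source: HepG2 cells bearing transient multiple reporter transcription units, 24 h exposure.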

The target in experiment [3] is Nuclear receptor subfamily 4 group A member 2 (Homo sapiens) (UniProt P43354). As to the kind of experiment: ATG_NURR1_TRANS: Attagene TRANS-FACTORIAL HepG2 Assay for human Nuclear Receptor Related Protein 1 (NURR1) (AID 2282985; active = hit-call score of the fitted dose curve at least 0.9, where 1 is the maximum). The conditions noted are these: HepG2 Attagene TRANS reporter, mRNA readout. In outline:
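HepG2 / transient MRTU transfection / 24 h compound exposure / RT-PCR + CE fluorescence of reporter mRNA / gain-of-signal vs DMSO.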

For experiment [4], the target named is Transcriptional activator Myb (Homo sapiens) (UniProt P10242). Nature of the experiment: ATG_Myb_CIS: Attagene CIS-FACTORIAL HepG2 Assay for human Myeloblastosis (Myb) Proto-Oncogene Transcription Factor (AID 2282986). The conditions noted are these: HepG2 Attagene CIS-FACTORIAL Myb reporter transcription; actives raise or lower the signal. The essentials:
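Steps: transfect HepG2 with cis-regulated reporter units; dose with chemical for 24 h; isolate RNA, reverse-transcribe, PCR-amplify and FAM-label reporter sequences; digest with HpaI; resolve by capillary electrophoresis. Activity fitted in both directions relative to DMSO.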

The nature of experiment [5]: ATG_NFI_CIS: Attagene CIS-FACTORIAL HepG2 Assay for human Nuclear Factor I (NFI) (AID 2282989). The conditions noted are these: HepG2 cis-regulatory reporter, NFI response element transcription; actives raise or lower the signal. In outline:
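Reporter transcripts were measured by RT-PCR with fluorescent primer extension and capillary electrophoresis 24 h post-treatment. HepG2 cells carried transiently transfected cis-regulated reporter constructs reporting endogenous factor activity; gain or loss fitted against DMSO baseline.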

Experiment [6] deals with Myc proto-oncogene protein (Homo sapiens) (UniProt P01106). Nature of the experiment: ATG_Myc_CIS: Attagene CIS-FACTORIAL HepG2 Assay for human Myelocytomatosis (Myc) Proto-Oncogene Transcription Factor (AID 2282990). The conditions noted are these: HepG2, Attagene cis-reporter transcription factor activity; actives raise or lower the signal. In outline: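 Transiently transfected HepG2 cells bearing cis-promoter reporter units for endogenous transcription factors; 24 h exposure. Reporter mRNA measured by RT-PCR, 6-FAM primer extension, HpaI cut and capillary electrophoresis; bidirectional fit relative to DMSO.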
Sequence of Myc proto-oncogene protein (Homo sapiens) (P01106 whole entry, looked up): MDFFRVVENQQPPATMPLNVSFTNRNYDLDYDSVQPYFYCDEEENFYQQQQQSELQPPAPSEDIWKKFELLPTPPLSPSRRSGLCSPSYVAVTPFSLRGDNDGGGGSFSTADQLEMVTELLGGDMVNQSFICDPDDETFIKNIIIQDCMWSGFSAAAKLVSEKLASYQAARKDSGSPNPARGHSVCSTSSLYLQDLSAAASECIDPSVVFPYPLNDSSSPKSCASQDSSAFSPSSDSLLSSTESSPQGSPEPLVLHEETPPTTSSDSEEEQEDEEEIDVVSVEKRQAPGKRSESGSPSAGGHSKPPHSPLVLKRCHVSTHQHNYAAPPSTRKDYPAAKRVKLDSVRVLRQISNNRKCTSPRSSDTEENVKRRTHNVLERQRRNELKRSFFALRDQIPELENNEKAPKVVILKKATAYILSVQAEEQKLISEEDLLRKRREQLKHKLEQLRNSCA

In experiment [7] the target is Oxysterols receptor LXR-beta (Homo sapiens) (UniProt P55055). Nature of the experiment: ATG_LXRb_TRANS: Attagene TRANS-FACTORIAL HepG2 Assay for human Liver X Receptor beta (LXRb) (AID 2282981; active = hit-call score of the fitted dose curve at least 0.9, where 1 is the maximum). The conditions noted are these: HepG2 Attagene TRANS GAL4-LXRb reporter, mRNA. In outline:
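Gain-of-signal mRNA reporter endpoint, DMSO as negative control. Transiently transfected HepG2 cells carrying the NR-Gal4 chimera and GAL4-UAS reporter units were treated 24 h; transcripts quantified by RT-PCR and capillary electrophoresis fluorescence.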

Experiment [8] has as its target Nuclear respiratory factor 1 (Homo sapiens) (UniProt Q16656). Nature of the experiment: ATG_NRF1_CIS: Attagene CIS-FACTORIAL HepG2 Assay for human Nuclear Respiratory Factor 1 (NRF1) Orphan Gene (AID 2282987). As to conditions: HepG2 NRF1 cis-element reporter, Attagene multiplex; actives raise or lower the signal. The essentials:
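Fluorescence intensity of labelled reporter cDNA fragments, resolved by capillary electrophoresis, served as readout for NRF1 cis-element activity. Transiently transfected HepG2 cells were dosed for 24 hours; activity in either direction was fitted against DMSO negative control.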

The target of experiment [9] is Hepatocyte nuclear factor 4-alpha (Homo sapiens) (UniProt P41235). As to the kind of experiment: ATG_HNF4a_TRANS: Attagene TRANS-FACTORIAL HepG2 Assay for human Hepatocyte Nuclear Factor 4 alpha (HNF4a) (AID 2282982; active = hit-call score of the fitted dose curve at least 0.9, where 1 is the maximum). As to conditions: HepG2 HNF4a transactivation reporter, mRNA readout. In outline: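 Gain-of-signal mRNA induction, relative to DMSO vehicle, was read after 24 h compound treatment of HepG2 cells bearing transfected GAL4-UAS reporters. Detection used RT-PCR, 6-FAM primer extension and capillary electrophoresis.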
Sequence of Hepatocyte nuclear factor 4-alpha (Homo sapiens) (P41235 whole entry, looked up, the tested form may be a part): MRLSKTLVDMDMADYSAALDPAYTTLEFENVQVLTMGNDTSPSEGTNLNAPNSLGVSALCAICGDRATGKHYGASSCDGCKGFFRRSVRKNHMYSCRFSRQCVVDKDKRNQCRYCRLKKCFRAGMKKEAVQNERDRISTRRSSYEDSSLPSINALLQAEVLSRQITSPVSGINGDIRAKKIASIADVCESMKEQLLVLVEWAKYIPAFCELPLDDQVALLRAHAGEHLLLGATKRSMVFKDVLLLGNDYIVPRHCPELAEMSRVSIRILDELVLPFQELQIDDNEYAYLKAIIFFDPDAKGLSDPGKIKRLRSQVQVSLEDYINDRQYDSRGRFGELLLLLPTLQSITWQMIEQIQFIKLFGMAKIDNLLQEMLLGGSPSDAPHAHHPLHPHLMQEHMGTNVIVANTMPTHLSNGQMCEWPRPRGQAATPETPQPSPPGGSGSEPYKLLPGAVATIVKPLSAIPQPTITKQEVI

Experiment [10] in a line: ATG_M_06_TRANS: Attagene TRANS-FACTORIAL HepG2 Assay for M06 Transcription Factor (Internal Marker) (AID 2282983; active = hit-call score of the fitted dose curve at least 0.9, where 1 is the maximum). The conditions noted are these: HepG2 Attagene TRANS M06 internal marker reporter. The essentials:
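Cells: HepG2, transient multi-reporter transfection. Exposure: 24 h. Detection: RT-PCR, 6-FAM labelling, HpaI digestion (2 h, 37 °C), capillary electrophoresis. Baseline: DMSO.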

As a reminder, the AC50 is the concentration giving half of the maximal activity seen.

Records with an inconclusive call do not appear. Calls of active or inactive are those of the source. Rule for the calls, unless noted: active = hit-call score of the fitted dose curve at least 0.9, where 1 is the maximum; inactive = score below 0.9.

Sequence of Transcriptional activator Myb (Homo sapiens) (P10242 whole entry, looked up): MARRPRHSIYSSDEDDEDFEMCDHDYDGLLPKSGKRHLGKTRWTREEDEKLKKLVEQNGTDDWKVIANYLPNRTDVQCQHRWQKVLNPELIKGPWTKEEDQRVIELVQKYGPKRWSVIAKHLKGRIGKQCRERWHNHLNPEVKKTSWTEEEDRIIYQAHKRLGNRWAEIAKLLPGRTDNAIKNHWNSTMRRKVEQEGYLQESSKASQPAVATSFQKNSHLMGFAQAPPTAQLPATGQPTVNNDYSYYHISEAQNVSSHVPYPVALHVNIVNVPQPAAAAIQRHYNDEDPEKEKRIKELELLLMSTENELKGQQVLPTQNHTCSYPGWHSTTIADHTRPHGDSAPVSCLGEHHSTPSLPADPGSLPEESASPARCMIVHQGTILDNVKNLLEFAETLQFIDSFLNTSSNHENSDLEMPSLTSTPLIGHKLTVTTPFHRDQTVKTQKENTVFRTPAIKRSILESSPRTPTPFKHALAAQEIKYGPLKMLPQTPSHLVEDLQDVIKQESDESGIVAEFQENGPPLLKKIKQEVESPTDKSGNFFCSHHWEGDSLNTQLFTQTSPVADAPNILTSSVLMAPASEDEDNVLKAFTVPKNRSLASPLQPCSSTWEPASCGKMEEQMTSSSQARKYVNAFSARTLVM
Sequence of Nuclear receptor subfamily 4 group A member 2 (Homo sapiens) (P43354 whole entry, looked up): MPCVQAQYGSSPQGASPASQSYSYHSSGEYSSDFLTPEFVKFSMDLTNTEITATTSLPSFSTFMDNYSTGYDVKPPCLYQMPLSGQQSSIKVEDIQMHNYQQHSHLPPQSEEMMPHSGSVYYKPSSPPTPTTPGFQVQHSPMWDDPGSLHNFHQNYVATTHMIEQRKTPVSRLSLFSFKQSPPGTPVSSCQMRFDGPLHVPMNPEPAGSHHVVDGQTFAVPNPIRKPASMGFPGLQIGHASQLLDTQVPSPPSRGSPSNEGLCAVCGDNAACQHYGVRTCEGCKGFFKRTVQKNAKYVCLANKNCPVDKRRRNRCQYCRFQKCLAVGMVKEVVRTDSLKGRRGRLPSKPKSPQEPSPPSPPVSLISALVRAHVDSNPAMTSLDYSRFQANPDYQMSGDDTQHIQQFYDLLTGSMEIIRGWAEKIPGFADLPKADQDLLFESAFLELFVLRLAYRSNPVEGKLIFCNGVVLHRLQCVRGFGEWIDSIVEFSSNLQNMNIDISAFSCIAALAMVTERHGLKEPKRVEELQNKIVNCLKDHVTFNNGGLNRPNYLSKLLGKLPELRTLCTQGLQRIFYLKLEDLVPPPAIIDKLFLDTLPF
Sequence of Oxysterols receptor LXR-beta (Homo sapiens) (P55055 whole entry, looked up, the tested form may be a part): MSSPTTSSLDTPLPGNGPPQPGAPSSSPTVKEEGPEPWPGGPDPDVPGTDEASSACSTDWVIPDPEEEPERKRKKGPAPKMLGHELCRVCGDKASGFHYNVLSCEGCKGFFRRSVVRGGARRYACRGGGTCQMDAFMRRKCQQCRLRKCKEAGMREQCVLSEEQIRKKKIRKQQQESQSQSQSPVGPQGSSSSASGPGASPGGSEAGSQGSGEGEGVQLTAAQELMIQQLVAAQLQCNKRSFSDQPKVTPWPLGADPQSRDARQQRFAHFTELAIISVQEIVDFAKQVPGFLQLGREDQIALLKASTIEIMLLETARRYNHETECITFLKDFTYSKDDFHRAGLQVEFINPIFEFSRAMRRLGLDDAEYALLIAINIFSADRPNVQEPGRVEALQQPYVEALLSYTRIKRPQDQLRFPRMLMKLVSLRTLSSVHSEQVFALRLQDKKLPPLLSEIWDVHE
Sequence of Nuclear respiratory factor 1 (Homo sapiens) (Q16656 whole entry, looked up, the tested form may be a part): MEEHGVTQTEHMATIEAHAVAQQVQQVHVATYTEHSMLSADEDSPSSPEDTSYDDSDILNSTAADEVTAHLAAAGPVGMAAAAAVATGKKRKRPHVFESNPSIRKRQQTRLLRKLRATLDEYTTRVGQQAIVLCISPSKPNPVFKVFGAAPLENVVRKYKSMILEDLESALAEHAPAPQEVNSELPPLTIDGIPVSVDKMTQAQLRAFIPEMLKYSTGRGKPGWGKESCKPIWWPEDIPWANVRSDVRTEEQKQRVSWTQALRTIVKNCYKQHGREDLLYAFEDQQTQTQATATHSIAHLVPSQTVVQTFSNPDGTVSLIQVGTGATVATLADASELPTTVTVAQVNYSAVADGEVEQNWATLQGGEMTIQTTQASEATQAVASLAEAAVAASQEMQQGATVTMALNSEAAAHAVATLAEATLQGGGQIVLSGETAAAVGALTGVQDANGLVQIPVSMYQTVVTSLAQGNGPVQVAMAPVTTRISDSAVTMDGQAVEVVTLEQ

Turning to `O=C1C[C@@H]2OCC=C3CN4CC[C@]56c7ccccc7N1[C@H]5[C@H]2[C@H]3C[C@H]46`, the result in experiment [1], in experiment [2], in experiment [3], in experiment [4], in experiment [5] and in [6] was inactive.

`C[C@]12CC[C@@H](O)C[C@@H]1CC[C@@H]1[C@@H]2CC[C@]2(C)C(=O)CC[C@@H]12`: the compound was classed as inactive in [1], in experiment [7], in experiment [4], in experiment [8], in [5] and in experiment [6].

For `OC(Cc1ccccc1Cl)(Cn1[nH]cnc1=S)C1(Cl)CC1` (centres undefined), the compound was classed as inactive in experiment [1], in experiment [3], in [4], in experiment [5] and in experiment [6].

On to `CN(C1CCCCC1)C1CCCCC1`, for which the compound was called inactive in experiment [1], in experiment [9], in experiment [2], in [4], in experiment [8] and in [5]. Moreover, the compound was classed as inactive in [6].

For the compound `CCCCCCCCCCBr`, the compound was called inactive in [1], in experiment [9], in experiment [2], in experiment [3], in [4] and in experiment [5]. Moreover, the compound was called inactive in [6].

In the case of `CC(C)(C#N)N=NC(C)(C)C#N`, the compound was called inactive in [1], in [7], in [2], in [3], in [4] and in experiment [5]. Further, the result in [6] was inactive.

As for `Cc1cc(Cl)ccc1N`, the result in experiment [1], in experiment [2], in experiment [4], in [8], in [5] and in experiment [6] was inactive.

Regarding `CCCCCCCCBr`, the call in [1], in experiment [9], in experiment [2], in experiment [3], in [4] and in experiment [8] was inactive. For the same compound, the call in experiment [5] and in experiment [6] was inactive.

As for `Cc1ccccc1OP(=O)(Oc1ccccc1)Oc1ccccc1`, the result in [1], in [2], in [4], in experiment [5] and in [6] was inactive. For the same compound, the AC50 in experiment [3] was 25.2 µM (active).

Consider `Cc1cc(-c2cc(C)c(N)c(C)c2)cc(C)c1N`, for which the compound was called inactive in [1], in experiment [2], in [3], in experiment [4], in experiment [8] and in [5]. Moreover, in experiment [6], the call was inactive.

Take `C=CCOC(N)=O`: the result in experiment [7], in experiment [9], in experiment [10], in experiment [2], in [3] and in experiment [4] was inactive. For the same compound, the compound was classed as inactive in experiment [8], in experiment [5] and in experiment [6].

As to `CC1CC(=O)O1` (centres undefined), the compound was classed as inactive in [7], in experiment [9], in experiment [10], in experiment [2], in experiment [3] and in experiment [4]. In addition, the compound was classed as inactive in experiment [8], in experiment [5] and in experiment [6].

On to `COCCl`, for which the result in experiment [1], in experiment [10], in experiment [2], in experiment [4], in experiment [8] and in [5] was inactive. In addition, the result in [6] was inactive.

As to `O=[N+]([O-])c1ccc(Cl)c([N+](=O)[O-])c1`, the compound was called inactive in experiment [1], in experiment [2], in [3], in experiment [4], in experiment [8] and in experiment [5]. The AC50 in [6] was 3.71 µM (active).

Turning to `O=C1C=CC(=O)c2ccccc21`, the result in experiment [1], in experiment [7], in [2], in experiment [3], in experiment [4] and in experiment [8] was inactive. Further, the compound was classed as inactive in [5] and in experiment [6].

On to `CC(F)(F)CC(F)(F)F`, for which the outcome in [1], in experiment [9], in experiment [2], in experiment [4], in experiment [8] and in experiment [5] was inactive. For the same compound, the call in [6] was inactive.

Turning to `CC[N+](CC)(CC)CC`, the compound was called inactive in experiment [1], in experiment [10], in [2], in [4], in experiment [8] and in [5]. Besides, the result in experiment [6] was inactive.

`COC(=O)Nc1cccc(OC(=O)Nc2cccc(C)c2)c1`: the outcome in experiment [1], in experiment [4], in experiment [8], in experiment [5] and in [6] was inactive.

Take `O=S(=O)(C(Cl)(Cl)Cl)C(Cl)(Cl)Cl`: the call in experiment [1], in [10], in experiment [2], in [3], in experiment [4] and in experiment [8] was inactive. The figures for the AC50 in [5] and in experiment [6] were 17.9 µM (active) and 11.1 µM (active), respectively.

For `CC(C)(C)c1cc([N+](=O)[O-])cc(C(C)(C)C)c1O`, the outcome in [1], in experiment [9], in [4], in experiment [8], in experiment [5] and in experiment [6] was inactive. The concentration at half-maximal activity (AC50) in [3] is 12.4 µM (active).

As for `OC[P+](CO)(CO)CO`, the compound was classed as inactive in experiment [7], in experiment [9], in experiment [10], in [2], in experiment [3] and in [4]. The compound was classed as inactive in experiment [8], in experiment [5] and in [6].

In the case of `CNC(=O)CSP(=O)(OC)OC`, the compound was called inactive in [7], in experiment [9], in experiment [10], in [2], in experiment [3] and in experiment [4]. For the same compound, the compound was called inactive in experiment [8], in [5] and in experiment [6].

For the compound `COc1ccccc1N`, the outcome in [1], in experiment [9], in experiment [2], in experiment [3], in experiment [4] and in experiment [8] was inactive. For the same compound, the compound was classed as inactive in experiment [5] and in experiment [6].

For the compound `O=[N+]([O-])c1c2ccccc2cc2ccccc12`, the outcome in experiment [1], in experiment [9], in [10], in experiment [2], in experiment [4] and in [8] was inactive. Besides, the call in experiment [5] and in experiment [6] was inactive.

As for `N#Cc1ccncc1`, the result in [7], in [9], in [10], in [2], in [3] and in [4] was inactive. Further, the compound was classed as inactive in experiment [8], in experiment [5] and in [6].

With `O=C(Cc1ccccc1)OCCc1ccccc1`, the compound was called inactive in experiment [7], in experiment [9], in experiment [2], in experiment [3], in experiment [4] and in experiment [8]. Besides, the result in experiment [5] and in experiment [6] was inactive.

On to `O=NN1CCCCCCC1`, for which the compound was called inactive in [7], in [9], in experiment [10], in experiment [2], in experiment [4] and in experiment [8]. In addition, the compound was called inactive in experiment [5] and in experiment [6].

For `Clc1cccc(Cl)c1Cl`, the compound was classed as inactive in [7], in experiment [9], in [10], in experiment [4], in experiment [8] and in experiment [5]. Moreover, the compound was called inactive in experiment [6].

With `C=C(C)C(=O)OCCCCOC(=O)C(=C)C`, the outcome in [7], in [9], in [2], in [3], in experiment [4] and in experiment [8] was inactive. Further, the compound was called inactive in experiment [5] and in [6].

With `CN(N=O)C(N)=O`, the compound was called inactive in [7], in [9], in experiment [2], in experiment [3], in experiment [4] and in experiment [8]. Further, the call in [5] and in experiment [6] was inactive.

For the compound `CCCCS(=O)(=O)Cl`, the outcome in [7], in experiment [9], in experiment [2], in experiment [3], in experiment [4] and in experiment [8] was inactive. Also, the compound was called inactive in experiment [5] and in experiment [6].

In the case of `N#Cc1ccccc1N`, the result in experiment [7], in [9], in experiment [2], in experiment [4], in experiment [8] and in experiment [5] was inactive. Also, the outcome in experiment [6] was inactive.

`C=CCc1ccccc1O`: the compound was classed as inactive in [7], in experiment [9], in [10], in experiment [2], in experiment [4] and in [8]. Besides, the result in [5] and in [6] was inactive.

For the origin of these results see PubChem BioAssay (EPA / NIEHS).
